HCMV antiviral: human cytomegalovirus inhibition; HFF cells, HCMV-luciferase reporter, 72 h; active compounds read low; activity change, negative = inhibition, % at 57.5 µM; 4.5% of 410,000 active; AID 1259415; in the data active = activity change below about -60%; inconclusive = no clear call, values can overlap the other calls; inactive = above about -39%
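Luciferase read-out from HCMV-luciferase-infected HFFs (MOI 1 PFU/cell) 72 h post infection at 37C; compounds added after 16 h cell attachment; activity normalized between buffer-only basal and Salinomycin (10uM) inhibitor controls.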
Vaccinia mCherry: inhibitors of vaccinia virus infection (mCherry reporter signal); Vaccinia virus mCherry reporter infection, fluorescence; Potency, µM (highest dose often 36.5 µM), actives largely listed as inhibitors; 0.63% of 310,000 active; calls by dose curve; tested in A549 cells; also: nearly all actives have a fitted effect of over 35% in size
HCV inhibitor: inhibitors of hepatitis C virus infection | AID 651820 | 3.4% of 340,000 active | Huh7.5.1 HCVcc-Cre infection, luciferase reporter, 44 h | Potency, µM (series often up to 41.8 µM), most hits filed as inhibitors
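Whole-lifecycle infectious HCVcc-Cre system; cells 1,000/well, compound then virus (~0.5 moi) added 4 h after plating, 44 h culture. Luciferase read 15 sec following 15 min substrate incubation, room temp.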
Sm TGR inh: S. mansoni TGR enzyme inhibition; 3% of 360,000 active; Q962Y6; Potency, µM (top dose mostly 114 µM), most hits filed as inhibitors; purified TGR, DTNB reduction, TNB absorbance 405 nm; AID 485364; also: nearly all actives have a fitted effect of over 60% in size
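TGR 20 nM + NADPH 100 uM (dispensed conc.), cpd preinc 15 min RT; start with NADPH (500 uM addition) then DTNB (15 mM addition). Kinetic TNB absorbance, 405 nm filter. Four-parameter Hill fit across titration.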
VACV Venus inh: inhibitors of vaccinia virus (Venus reporter). Vaccinia virus Venus reporter expression, fluorescence. Potency, µM (titrated, usually from 36.5 µM), most hits filed as inhibitors. 0.46% of 330,000 active. AID 720580; calls by dose curve; tested in A549 cells; also: nearly all actives have a fitted effect of over 30% in size
FMDV inh: blocks foot and mouth disease virus | Potency, µM (titrated, usually from 57.9 µM), usual class: inhibitors | FMDV antiviral cell-based qHTS | 1.2% of 410,000 active | AID 1159524; calls by dose curve; tested in HEK293T cells; also: read-out not given here; nearly all actives have a fitted effect of over 45% in size
Hits are given with their value; . = inactive; ? = inconclusive; / = no result shown; ! = not confirmed by another sample; [ ] = dose if it differs, or a comment. An excerpt weighted towards active compounds, which were near 9.3% of everything screened. Unless noted, calls follow the shape of the dose curve; as a rule, active = well fitted curve in the direction sought with a large enough effect; inconclusive = small, poorly fitted or top-dose-only effect, or another doubt; inactive = no such curve, though single readings can be large; an effect the other way counts as inactive or inconclusive.

SMILES | HCMV antiviral | Vaccinia mCherry | HCV inhibitor | Sm TGR inh | VACV Venus inh | FMDV inh
Cc1ccc(-c2noc(C3CCCN(C(=O)C4CCCCC4)C3)n2)o1 (stereo not drawn) | . | . | . | 25µM | . | .
C=CCn1c(=O)c2c(nc(Br)n2Cc2ccccc2Cl)n(C)c1=O | -73.1 | ? | . | . | . | ?
COc1ccc(-c2cc(C(=O)NCCc3ccc(OC)c(OC)c3)c3c(-c4ccc(F)cc4)[nH]nc3n2)cc1 | . | . | / | . | . | .
Cc1ccc(NC(=O)c2cc(-c3cc(Cl)ccc3C)n[nH]2)cc1NS(C)(=O)=O | -83 | . | / | / | . | 25µM
COc1ccc(OC)c(S(=O)(=O)NCC(c2cccs2)S(=O)(=O)c2ccc(F)cc2)c1 (stereo not drawn) | ? | . | / | 0.316µM | . | .
COc1ccc(Oc2ccc3c(-c4ccccc4F)noc3n2)c(F)c1 | . | / | / | / | / | /
Cc1cc2c(NCc3ccccc3)ncnc2s1 | -76 | . | 7.9µM | . | . | ?
O=C(NCCc1ccccc1)C(=O)c1c(-c2ccccc2)cc2ccccn12 | . | . | . | . | . | .
CCCOC(=O)c1ccc(Oc2c(-c3ccc(OC)cc3O)n[nH]c2C)cc1 | . | .[1.46 µM] | ? | . | ? | .
CCOc1ccc(OCC)c(C2C(C#N)=C(N)N(c3cccnc3)C3=C2C(=O)CC(C)(C)C3)c1 (stereo not drawn) | . | . | . | 22µM | . | .
Cc1ccc(S(=O)(=O)N2C[C@H]3C(=O)C[C@@H](c4ccccc4)N(S(=O)(=O)c4ccc(C)cc4)[C@H]3C[C@H]2c2ccc(Cl)cc2)cc1 | -85 | . | / | / | . | .
Cc1ccc2cc(C3CC(c4ccco4)=NN3S(C)(=O)=O)c(Cl)nc2c1 (stereo not drawn) | . | . | . | 11µM | . | .
Cc1c(C(=O)N2CCCCC2)c(S(=O)(=O)NCc2ccc(N(C)C)cc2)c(C)n1C | . | . | . | . | . | .
CCOc1ccc(C(=O)NCC(=O)NCC(c2ccco2)N2CCCCC2)cc1 (stereo not drawn) | . | . | . | 89µM | . | .
CCOC(=O)[C@H]1[C@H]2COc3ccc(OC)cc3[C@@H]2N2C(=O)CN(Cc3ccccc3)C(=O)[C@@]12C | . | . | . | . | . | .
c1ccc(-n2ncc3c(NCCN4CCCCC4)ncnc32)cc1 | . | / | . | 50.1µM | . | .
O=C(COC(=O)c1ccc(Br)o1)Nc1nc2ccccc2s1 | . | / | . | . | / | .
CCOc1ccc(N2C(=O)CC(N3CCC(O)(c4ccc(Br)cc4)CC3)C2=O)cc1 (stereo not drawn) | . | / | . | . | . | .
Cc1ccc(C2=CN(Cc3ccccc3)CCC2=O)cc1 | . | . | ? | / | . | .
CC1CCc2c(c3ccccc3n2C(=O)CCl)C1 (stereo not drawn) | . | . | ? | 8.9µM | . | 20µM
CCCn1c(SCC(=O)Nc2ccccc2N2CCCCC2)nc2c1c(=O)n(C)c(=O)n2C | ? | . | 10µM! | . | . | /
O=C1CCNc2cc3ccccc3cc21 | / | 22.4µM | . | . | ? | .
CS(=O)(=NS(=O)(=O)c1ccc(Cl)cc1)c1ccccc1 (stereo not drawn) | ? | / | . | . | / | .
CC(=O)OCC1=C(C(=O)OC(C)(C)C)N2C(=O)[C@@H](NC(=O)Cc3ccccc3)[C@H]2SC1 | . | . | . | / | . | .
Cn1c(=O)c2c(-c3ccccc3)n(Cc3ccccn3)cc2n(C)c1=O | . | . | . | 28.2µM | . | .
SMILES | HCMV antiviral | Vaccinia mCherry | HCV inhibitor | Sm TGR inh | VACV Venus inh | FMDV inh
Cn1cc([N+](=O)[O-])c(C(=O)Nc2nc(-c3ccc(Cl)cc3)cs2)n1 | -96.4 | / | 3.98µM | . | 11.2µM | ?
Cc1cc(CNC(=O)CC2C(=O)NCCN2Cc2ccccc2C(F)(F)F)on1 (stereo not drawn) | . | . | . | 35µM | . | .
CC(C)C[C@@H](CN)NC(=O)c1nc[nH]c1C(=O)N[C@@H](Cc1ccccc1)C(=O)CNC[C@H](C)NC(=O)c1nc[nH]c1C(=O)N[C@@H](C)C(=O)O | . | . | . | / | . | .
CCCCOc1ccccc1C1C(C(N)=O)=C(C)Nc2nnnn21 (stereo not drawn) | . | . | . | . | . | .
CCOC(=O)c1c(C)[nH]c(C)c1S(=O)(=O)NCC(=O)Nc1ccccn1 | ? | / | . | . | / | .
O=C(CN1CCC(NC(=O)c2cccc(F)c2)CC1)NCc1cccs1 | . | . | . | . | . | .
Cn1cnc([N+](=O)[O-])c1S(=O)(=O)Oc1ccccc1 | . | . | ? | / | . | 25µM
NC(=O)c1ccc(NC(=O)COC(=O)c2c3c(nc4ccccc24)/C(=C\c2cccs2)CCC3)cc1 | . | / | ? | . | / | .
Cc1ccc(C(=O)CCS(=O)(=O)c2ccc(Br)cc2)cc1 | . | . | . | 0.4µM | . | .

Compound activity as filed in PubChem BioAssay.
